Data from PubChem BioAssay AID720650 (Broad Institute, 2013).
Values without a mark were called inactive. Activity calls are given as the source filed them. No rule for the calls is given here.

experiment: C difficile toxins, biochemical counterscreen, UDPG substrate absence, confirmatory dose response (AID 720650); conditions: series mostly up to 19.5 µM; activity change, negative = inhibition: at the top concentration

Point of comparison: `Clc1cccc(-c2ccc3ncnc(NCc4cccs4)c3c2)c1`, “activity change, negative = inhibition” value -12.4%. Against it:
- CCOC(=O)c1ccc(-n2c(CCC(=O)O)ccc2-c2ccc(F)cc2)cc1 — higher, 10.7%
- C=CCNS(=O)(=O)c1nc(C)c(Cl)c(C)c1C#N — higher, -3.36%
- CC1(C)OC2C(O1)[C@@H](CO)O[C@H]2n1cnc2c(N)ncnc21 (some centres undefined) — higher, 0.905%
- Cc1ccnc(N2C(=O)c3ccccc3C2=O)c1 — higher, 6.58%
- C[C@@H]1C=C[C@](Cc2ccccc2)(C(=O)NCC2CC2)N1C(=O)c1ccccc1 — higher, -3.34%
- CC[C@H](C)[C@@H]1NC(=O)c2cc([N+](=O)[O-])cc(I)c2NCC[C@@H](C(N)=O)NC(=O)[C@H](CCCN=C(N)N)NC1=O — higher, 1.27%
- CC1CN=C(Nc2cccc(S(=O)(=O)N(C)C)c2)S1 (centres undefined) — higher, 4.21%
- CCN1CC(CNCc2cn(-c3ccc(OC)cc3)nc2-c2ccccc2Cl)CC1=O (centres undefined) — higher, -3.53%
- CCCc1cc(=O)oc2c3c(cc(OCC(=O)NCCCn4ccnc4)c12)OC(C)(C)CC3 — higher, 11.7%
- CCN1CCN(S(=O)(=O)c2ccc3[nH]c(=O)oc3c2)CC1 — higher, 1.66%
- CCOc1ccccc1/C=C/c1onc(C)c1S(=O)(=O)N1CCC(C(=O)NC(C)(C)C)CC1 — higher, -3.36%
- Cc1cnc(C(=O)OCC(=O)N2C(C)CCCC2C)cn1 (centres undefined) — higher, 5.63%
- C[C@H]1CN([C@@H](C)CO)S(=O)(=O)c2ccc(-c3ccncc3)cc2O[C@H]1CN(C)Cc1ccc(Oc2ccccc2)cc1 — higher, -6.4%
- O=C(NC(=S)NCc1ccccc1)c1cccnc1 — higher, -0.968%
- O=C(NCCc1cccc(Cl)c1)c1ccc(Cl)c([N+](=O)[O-])c1 — higher, -6.18%
- CCCNC(=O)Nc1ccc2c(c1)C(=O)N(C)[C@@H]1CC[C@H](CC(=O)NC3CCC3)O[C@H]1CO2 — higher, -5.24%
- CCOc1cc(/C=N/n2cnnc2)ccc1O — lower, -19.8%
- CCOC(=O)N1CCC(c2cc(=O)n3[nH]c(-c4ccccc4)cc3n2)CC1 — higher, -11.1%
- COC(=O)CN1C(C)=Nc2ccc(Br)cc2C1c1ccccc1 (centres undefined) — higher, -11.4%
- COc1cc(/C=N/NC(=O)Cn2nnc3ccccc32)ccc1O — higher, 2.37%
- CNC(=O)C[C@@H]1CC[C@H]2[C@H](COc3ccc(NS(=O)(=O)c4ccccc4C)cc3C(=O)N2C)O1 — higher, -5.07%
- Cc1cc(-c2ccc(NS(=O)(=O)c3ccccc3)c(C)c2)ccc1NS(=O)(=O)c1ccccc1 — higher, -6.17%
- CC(C)OC(=O)c1cccc(C(=O)O)n1 — higher, 9.38%
- CCN(C(=O)CN1C(=O)NC2(CCC(C)CC2)C1=O)C1CCCCC1 (centres undefined) — higher, -4.99%
- CCCCn1c(N)c(N(CCOC)C(=O)CSc2nnc(-c3ccco3)n2CC)c(=O)[nH]c1=O — higher, 5.63%
- CCOc1ccccc1/C=C/c1onc(C)c1S(=O)(=O)N1CCC(C(=O)NC)CC1 — higher, -10.6%
- CC(=O)Nc1ccc(NC(=O)CN2CCN(c3ccccn3)CC2)cc1 — higher, -8.5%
- O=C(NC(=S)NNC(=O)c1ccccc1F)c1cccnc1 — higher, 9.74%

For `CCn1c(C)nc2cc(C(=O)N/N=C/c3ccc(O)cc3)ccc21`, the AC50 was 15.1 µM (active).
For `O=C(NNc1ccc(-c2csnn2)cc1)c1ccccc1C(F)(F)F`, the AC50 was 0.432 µM (active).
`O=c1c2ccccc2nc(/C=C/c2ccc(O)cc2)n1-c1ccccc1O` gave an AC50 of over 39 µM.
With `Cc1cc(N/N=C/c2ccc(O)cc2)c2cccc(C)c2n1` the AC50 was 16.3 µM (active).
With `CC(C)NC(=O)N1CC[C@@H]2[C@H]1c1cc(-c3ccc(F)cc3)ccc1N(C)[C@H]2CO` the AC50 was 6.96 µM (active).
In the case of `Cc1cc(C=C2C(=O)c3ccccc3C2=O)c(C)n1-c1ccc(C(=O)O)cc1`, the AC50 is reported as 12 µM (active).
For `Nc1nc(Nc2ccccc2)n[nH]1`, the AC50 was over 39 µM.
In the case of `CN(C)/C=C(\C#N)C(=O)Nc1ccc(O)cc1F`, the AC50 is reported as 9.11 µM (active).
`CCOC(=O)c1c(C)[nH]c(C)c1C(=O)COC(=O)/C=C/c1ccco1` gave an AC50 of over 39 µM.
In the case of `Cc1cc(C)c(S(=O)(=O)c2ccc(Cl)cc2C)c(Cl)n1`, the AC50 is reported as over 39 µM.
